Assay outcomes deposited in PubChem by several laboratories.
In the library only some 1.7% were active in any assay of this set; here they are far more common.
Cardio protect: cardioprotection against H2O2-induced cell death, primary screen, uHTS, H9c2 cells, ATPLite luminescence. AID 588492, 2011. 360,000 compounds, 0.63% hits. H9c2 cardiomyocytes, H2O2 injury protection, 2 h. protection from H2O2 cell death, % at 20 µM;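 active = compounds giving at least 50% protection of heart cells from peroxide-induced death in the single-dose screen, raw or plate-pattern-corrected value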;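 also: 0% = DMSO wells with peroxide and 100% = DMSO wells without peroxide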
N-glyco inh: increase of ERlucT glycosylation luciferase signal, primary screen, N-linked glycosylation inhibitor project, D54 ERlucT cells, luminescence, set 2; D54 ERlucT glycosylation luciferase reporter, 24 h; percent of 100 nM tunicamycin response; reporter increase, % at 12.5 µM; 360,000 compounds, 0.23% hits; AID 588692, 2011;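 active = mean luciferase reporter signal, scaled so untreated is 0 and the glycosylation-blocking control 100, at or above a set limit in every replicate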;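 also: luciferase carries N-glycosylation sites so blocking glycosylation raises the light; 0% = median of neutral control wells and 100% = median of 100 nM tunicamycin wells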
aDG glyco up: activators of alpha-DG glycosylation, primary screen, uHTS, Pro5-aDG cells, AlphaScreen; alpha-DG glycosylation AlphaScreen (IIH6); 0% Pro5, 100% B10-LARGE cell signal; activation, % at 10 µM; 360,000 compounds, 0.22% hits;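 active = activation of at least 8% versus controls, or a plate z-score of at least 8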;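 also: Pro5 are CHO cells carrying HIG-tagged alpha-DG that lacks glycosylation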
Vif inh: HIV Vif self-association inhibitors, primary screen, imaging, HEK293T, single point; HEK293T cells, Vif self-association by quenched fluorescence, 24 h; inhibition, % at 7.49 µM; 340,000 compounds, 0.35% hits; AID 602346, 2012; in the data active = inhibition above about 50%, passing the limit was not always enough
ARNT-TACC3 inh: disruptors of ARNT/TACC3 protein interaction, primary screen, biochemical, AlphaScreen, single concentration; 390,000 compounds, 0.66% hits; Transforming acidic coiled-coil-containing protein 3 (Homo sapiens), Q9Y6A5; AlphaScreen His-ARNT PAS-B/GST-TACC3 binding, luminescence; TACC3 fragment carries E629A point mutation; inhibition, % at 9.99 µM;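 active = mean inhibition of replicates at least 50% and at least half of replicates each reaching 50%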;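 also: 0% = complete ARNT plus TACC3 wells and 100% = ARNT alone without TACC3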
* = called active by the depositor; . = no result shown.

SMILES | Cardio protect | N-glyco inh | aDG glyco up | Vif inh | ARNT-TACC3 inh
NC(c1csc(Nc2ccc(C(=O)c3ccccc3)cc2)n1)C1CCCCC1 (stereo not given) | -23 | -8 | 5 | 65* | .
C[C@@H]1CN([C@@H](C)CO)C(=O)c2cccc(NS(=O)(=O)c3ccc(F)cc3)c2O[C@H]1CN(C)S(=O)(=O)c1ccc(F)cc1 | . | . | . | . | -1
COc1ccc(/C(N)=N/OC(=O)CN(C)S(=O)(=O)c2ccccc2)cc1 | -5 | -1 | -1 | -1 | .
COc1ccc(NS(=O)(=O)c2cccc(C(=O)N/N=C/c3c(F)c(F)c(F)c(F)c3F)c2)cc1 | 6 | 6 | 1 | 13 | -5
COC(=O)c1ccc(NC(=O)c2cc(-c3ccccn3)nc3ccccc23)cc1 | -4 | 3 | 0 | 62* | -19
COC(=O)c1c(NC(=O)CSc2nnc(CNc3ccc(Cl)cc3)o2)sc(C)c1C | -3 | 0 | 0 | 72* | 0
Cc1ccc(N2C(=O)c3ccccc3NC2c2ccccc2O)cc1 (stereo not given) | -6 | -11 | 1 | -14 | 32
C[C@@H]1CN([C@@H](C)CO)C(=O)c2cc(C#CC3CC3)cnc2O[C@@H]1CN(C)Cc1ccccc1C(=O)O | . | . | . | . | 10
CC(C)NC(=O)N(C)C[C@H]1Oc2ccc(NC(=O)CCC(F)(F)F)cc2CC(=O)N([C@H](C)CO)C[C@@H]1C | . | . | . | . | -4
CN(C)c1ccc2c(c1)[C@@H]1C[C@H](CC(=O)O)O[C@@H](CO)[C@@H]1O2 | . | . | . | . | 1
C[C@@H]1CN([C@H](C)CO)C(=O)c2cc(NC(=O)NC3CCCCC3)ccc2O[C@@H](C)CCCCO[C@H]1CN(C)Cc1ccc(C(=O)O)cc1 | . | . | . | . | 10
COc1cc(NC(=O)c2ccccc2)c(OC)cc1NC(=O)CN1CCN(c2ccccn2)CC1 | 50* | -6 | 0 | -10 | -5
O=C(COc1cccc(NC(=O)c2cccc([N+](=O)[O-])c2)c1)c1ccc(F)cc1 | 78* | -2 | 2 | -8 | 1
Cc1cccc(N2CCN(C(=O)CCc3nc4ccccc4c(=O)[nH]3)CC2)c1C | 50* | 4 | 1 | -7 | 2
CCOC(=O)c1ccc(-c2ccc(/C=C(\C#N)C(=O)NCC3CCCO3)o2)cc1 (stereo not given) | 52* | 2 | 1 | 1 | -2
COc1ccc([C@@H]2CC(=O)c3c(O)cc(O)cc3O2)cc1O | 12 | 1 | 0 | -7 | 15
Cc1noc(C)c1NC(=O)Nc1ccc2c(c1)C(=O)N([C@H](C)CO)C[C@H](C)[C@@H](CN(C)Cc1ccc(Cl)c(Cl)c1)O2 | . | . | . | . | 8
O=C(CCC(=O)N1CCN(C2CCCCC2)CC1)Nc1nnc(C(F)(F)F)s1 | 65* | 0 | 0 | 4 | -2
O=C(Oc1c(CN2CCOCC2)cc(Cl)c2cccnc12)c1ccc(F)cc1 | 15 | -14 | 0 | -2 | 65*
Cc1cccc(C)c1OCC(=O)N1CC2(C)CC1CC(C)(C)C2 (stereo not given) | -12 | 1 | 0 | -8 | -29
C[C@@H]1CN([C@H](C)CO)C(=O)c2cc(NS(C)(=O)=O)ccc2O[C@H]1CN(C)Cc1ccc(-c2ccccc2)cc1 | . | . | . | . | 10
COc1ccc(-c2coc3c(C(=O)Nc4cccc(C(C)=O)c4)cccc23)c(C)c1 | -3 | -4 | 0 | 150* | .
COc1cc(/C=C/C(=O)OCC(=O)N2c3ccccc3NC(=O)C2(C)C)cc(OC)c1OC | 76* | 4 | -1 | 12 | 6
Clc1ccc(OCc2nc(-c3ccccn3)no2)c(Br)c1 | -30 | -18 | 0 | . | -9
C[C@@H]1CCCCO[C@@H](CN(C)C(=O)C2CCCCC2)[C@H](C)CN([C@@H](C)CO)C(=O)c2cc(NC(=O)Nc3ccc(F)cc3)ccc2O1 | . | . | . | . | -5
SMILES | Cardio protect | N-glyco inh | aDG glyco up | Vif inh | ARNT-TACC3 inh
COc1ccc(/C(C)=N/NC(=O)c2cccc(S(=O)(=O)N3CCCC3)c2)c(O)c1 | 70* | -9 | 1 | 0 | 40
CC(=O)Nc1cc(C)nn1-c1nc2ccccc2s1 | 52* | 1 | 0 | -4 | 4
S=C(NCCc1ccccc1)Nc1cccc2cnccc12 | -20 | -3 | 9.0* | -20 | 15
C[C@@H]1CN([C@@H](C)CO)S(=O)(=O)c2ccc(C#CC3(O)CCCC3)cc2O[C@H]1CN(C)C(=O)Nc1cccc(F)c1 | . | . | . | . | 6
CSCCC(NS(=O)(=O)c1ccccc1)C(=O)OCc1cc(=O)oc2cc(O)ccc12 (stereo not given) | 56* | 3 | 0 | -1 | 7
Cc1ccc(/C=C2\SC(=S)N(CCCC(=O)NNC(=O)c3ccccc3O)C2=O)cc1 | 55* | -8 | 0 | -3 | 8
O=C(N/N=C/c1cc(Cl)ccc1O)c1ccncc1 | 42 | 5 | 1 | -1 | 69*
C[C@H](CO)N1C[C@H](C)[C@H](CN(C)S(=O)(=O)c2cn(C)cn2)Oc2ncc(-c3cccc(F)c3)cc2C1=O | . | . | . | . | 24
O=C1CCCC2=C1C(c1ccccn1)Nc1ccc(C(=O)c3ccccc3)cc1N2 (stereo not given) | 7 | -1 | 0 | -4 | 46*
CC1(C)C=C2C(=NN(c3ccccc3)C(N)=C2C#N)CO1 | 8 | 7 | 0 | -5 | 46*
Cc1ccc(C(C)C)c(OCC(=O)NNC(=O)Cn2[nH]c(=O)c3ccccc3c2=O)c1 | 70* | 0 | 0 | 5 | -2
COc1ccc2nc3cc([N+](=O)[O-])ccc3c(NNc3ccc([N+](=O)[O-])cc3)c2c1 | -2 | -10 | 0 | 67* | 3
CCCN1C(=O)c2cc(C(=O)Nc3cccc(C(C)=O)c3)ccc2C1Nc1cccc(C(C)=O)c1 (stereo not given) | 52* | 2 | 0 | -3 | -5
C/C(=N\NC(N)=O)c1cc(Cl)cc(Cl)c1O | 3 | 2 | 0 | 9 | .
COCC(=O)N(C[C@H]1N[C@H](CO)[C@@H]1c1ccc(C2=CCCC2)cc1)C(C)C | . | . | . | . | 5
COc1ccc(/C=C/C(=O)c2ccc3c4c(cccc24)CC3)cc1OC | 1 | 34* | 0 | -12 | 16
O=C1/C(=N\S(=O)(=O)c2cccs2)C([n+]2cccc(Cc3ccccc3)c2)=C([O-])c2ccccc21 | -14 | -18 | 3.6* | 0 | 16
Cc1ccc(S(=O)(=O)N2CCC(C(=O)NNC(=O)c3ccccc3O)CC2)cc1C | 12 | -4 | 0 | 1 | 0
COc1ccc(-c2cc(-c3nc4ccccn4c3NCc3ccccc3)ccc2OC)cc1 | -27 | -15 | 0 | 77* | 11
N[C@@H](C(=O)N[C@@H]1C(=O)N2C(C(=O)O)=C(Cl)CS[C@H]12)c1ccccc1 | 5 | 2 | 0 | -11 | 40*
C[C@H](CO)N1C[C@H](C)[C@@H](CN(C)S(=O)(=O)c2cn(C)cn2)OCCCC[C@H](C)Oc2ccc(NC(=O)Nc3ccccc3)cc2C1=O | . | . | . | . | 0
c1ccc(-c2n[nH]c(-c3ccccc3)c2-c2nc3ccccc3[nH]2)cc1 | -10 | 31* | 2 | 0 | -1
COc1cc(CCC(=O)Nc2nnc(C)s2)cc(OC)c1OC | 2 | 33* | 0 | 5 | -17
CC12CCC(=O)C=C1CCC1C2C(O)CC2(C)C1CCC2(O)C(=O)CO (stereo not given) | 14 | 4 | 0 | 50* | -2
CN1c2ccc(-c3ccccc3)cc2[C@H]2[C@H](CCN2C(=O)CN2CCOCC2)[C@H]1CO | . | . | . | . | 9
